PubChem BioAssay AID1851 (National Center for Advancing Translational Sciences (NCATS), 2009)
Out of some 16,000 compounds screened, about 5,100 (32%) were called active. Inconclusive results (about 25%) are left out. The list shows a part of the results. Unmarked numbers belong to inactive results. Calls follow the shape of the dose curve; as a rule, active = well fitted curve in the direction sought with a large enough effect; inconclusive = small, poorly fitted or top-dose-only effect, or effect the other way; inactive = no such curve, though single readings can be large or run the other way.

Each compound was assayed against Cytochrome P450 3A4 (Homo sapiens) (UniProt P08684) (assay: Cytochrome panel assay with activity outcomes). Details: recombinant CYP, pro-luciferin dealkylation, luminescence, p450-cyp3a4; series mostly up to 57.1 µM; activity, negative = inhibition: at the top concentration.
Chain of Cytochrome P450 3A4 (Homo sapiens) (P08684 whole entry, looked up): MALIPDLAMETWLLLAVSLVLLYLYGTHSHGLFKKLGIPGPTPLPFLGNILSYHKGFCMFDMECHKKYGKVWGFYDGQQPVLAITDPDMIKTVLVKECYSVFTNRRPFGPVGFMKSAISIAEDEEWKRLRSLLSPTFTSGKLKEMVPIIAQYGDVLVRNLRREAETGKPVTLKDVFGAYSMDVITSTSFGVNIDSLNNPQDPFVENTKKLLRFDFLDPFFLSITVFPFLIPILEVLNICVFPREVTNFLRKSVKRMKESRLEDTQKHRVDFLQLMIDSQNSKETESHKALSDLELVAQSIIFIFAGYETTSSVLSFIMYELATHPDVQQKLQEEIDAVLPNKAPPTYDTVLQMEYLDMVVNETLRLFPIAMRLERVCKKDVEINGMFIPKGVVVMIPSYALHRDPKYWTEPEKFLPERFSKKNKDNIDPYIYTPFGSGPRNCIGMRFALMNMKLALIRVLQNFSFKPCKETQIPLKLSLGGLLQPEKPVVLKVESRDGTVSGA
% is scaled to controls: 0 for no effect and ±100 for the full control effect.

| SMILES | activity, negative = inhibition | AC50 |
| --- | --- | --- |
| COCc1c(C(=O)OCC(=O)N2c3ccccc3NC(=O)C2(C)C)oc2ccccc12 | 0.0262% |  |
| COc1cccc(Nc2ncc3nc(C)c(=O)n(Cc4cccs4)c3n2)c1 |  | 3.98 µM (active) |
| CCN(CC)N=Nc1[nH]nc2nc(C)cc(C)c12 | -15.1% [at 11.4 µM] |  |
| COc1ccc(-n2c(=O)c(-c3ccccc3)nc3cnc(N4CCOCC4)nc32)cc1 | -13.6% |  |
| O=C(NCc1ccccc1)C(c1ccncc1)N(C(=O)c1csnn1)C1CC1 (stereo not drawn) |  | 2.82 µM (active) |
| COCC(=O)Oc1c(S(=O)(=O)c2ccc(C)cc2)c(C)nn1-c1ccccc1 | -24.1% |  |
| Cc1ccc(C(=O)Oc2cc(C)n(C)c(=O)c2)cc1 | -2.99% |  |
| Cc1cc(C(=O)N/N=C/c2cccc([N+](=O)[O-])c2)c(C)o1 | -17% |  |
| COCCn1c(Cc2ccccc2)nnc1SCc1nc2ccccc2c(=O)[nH]1 |  | 3.16 µM (active) |
| CN(Cc1ccccc1)C(=O)CC(c1ccccc1)c1cc(Cl)ccc1O (stereo not drawn) |  | 14.1 µM (active) |
| CN(C)c1ccc(-c2nc(NCc3cccnc3)c3ccccc3n2)cc1 |  | 2 µM (active) |
| Cc1sc2ncnc(OCC(=O)NC(C)C)c2c1C | 0.697% [at 11.4 µM] |  |
| CSc1nc2c(c(C(F)(F)F)n1)CC(C)CC2 (stereo not drawn) | -5.33% |  |
| CCCCCCC/C=C\CCCCCCCCC(=O)O | -7.01% |  |
| COCCn1c(=O)c(-c2cccc(C#N)c2)nc2cnc(OCc3ccccc3)nc21 |  | 10 µM (active) |
| O=C(Cc1ccc(Cl)cc1)Nc1cccc(-c2nnc(-c3ccco3)o2)c1 |  | 7.94 µM (active) |

| SMILES | activity, negative = inhibition | AC50 |
| --- | --- | --- |
| Cc1cc(NC(=O)c2ccccc2Cl)c(C(C)C)cc1O |  | 25.1 µM (active) |
| CCCN1CC=C2C(C#N)=C(N)C(C#N)(C#N)C(c3cc(OC)ccc3OC)C2C1 (stereo not drawn) |  | 2 µM (active) |
| COc1cc(C(=O)NC(=S)Nc2ccc3oc(=O)ccc3c2)cc(OC)c1OC |  | 4.47 µM (active) |
| COC(=O)C(C)Sc1ccc2nnc(-c3ccc(F)cc3)n2n1 (stereo not drawn) | -17.6% |  |
| CCC(=O)Nc1cc2c(cc1C(=O)c1ccccc1)OCCO2 | -4.4% [at 2.29 µM] |  |
| CC(C)CCN1C(=O)c2ccc(-c3nc4ccccc4c(=O)o3)cc2C1=O | -5.78% [at 11.4 µM] |  |
| Fc1cc(Br)ccc1NC(=S)NCCc1ccccc1 |  | 15.8 µM (active) |
| CCCc1nnc(SCC(=O)N2CCCCC2)n1CCCOC | -17.4% |  |
| Cc1ccc(C(=O)NCc2ccc(N3CCN(C(=O)OC(C)(C)C)CC3)cc2)cc1 | -19.6% |  |
| Cc1ccc2c(C)nc(Nc3nc(CSc4nc5ccccc5[nH]4)cc(=O)[nH]3)nc2c1 |  | 2.82 µM (active) |
| c1csc(CNc2ccnc(-c3ccoc3)n2)c1 |  | 7.94 µM (active) |
| COc1ccc(NC(=O)CN2c3cccc4cccc(c34)S2(=O)=O)cc1 |  | 4.47 µM (active) |
| CS(=O)(=O)Nc1cccc(-c2nc(Nc3ccccc3)c3ccccc3n2)c1 |  | 10 µM (active) |
| CCC1NC(=S)N(C2CCCCC2)C1=O (stereo not drawn) | -22.3% |  |
| Cc1noc(C)c1C(=O)N1CCC2(CCN(Cc3ccccc3)CC2)CC1 | -9.16% |  |
